# Hits are enriched below; roughly 10% of the tested compounds scored in any of these assays.
# JMJD2A Tudor inh – JMJD2A Tudor domain (human) inhibition. AlphaScreen JMJD2A-Tudor / H3K4me3 peptide binding. Potency, µM (doses to about 114 µM), for the others: top-dose activity change, negative = inhibition, actives largely listed as inhibitors. hit rate 4.4% among 390,000. AID 504339; note: % is set by controls: 0 for no effect and ±100 for the full control effect; nearly all actives have a fitted effect of over 50% in size
# Target sequence (O75164 whole entry, looked up, the tested form may be a part): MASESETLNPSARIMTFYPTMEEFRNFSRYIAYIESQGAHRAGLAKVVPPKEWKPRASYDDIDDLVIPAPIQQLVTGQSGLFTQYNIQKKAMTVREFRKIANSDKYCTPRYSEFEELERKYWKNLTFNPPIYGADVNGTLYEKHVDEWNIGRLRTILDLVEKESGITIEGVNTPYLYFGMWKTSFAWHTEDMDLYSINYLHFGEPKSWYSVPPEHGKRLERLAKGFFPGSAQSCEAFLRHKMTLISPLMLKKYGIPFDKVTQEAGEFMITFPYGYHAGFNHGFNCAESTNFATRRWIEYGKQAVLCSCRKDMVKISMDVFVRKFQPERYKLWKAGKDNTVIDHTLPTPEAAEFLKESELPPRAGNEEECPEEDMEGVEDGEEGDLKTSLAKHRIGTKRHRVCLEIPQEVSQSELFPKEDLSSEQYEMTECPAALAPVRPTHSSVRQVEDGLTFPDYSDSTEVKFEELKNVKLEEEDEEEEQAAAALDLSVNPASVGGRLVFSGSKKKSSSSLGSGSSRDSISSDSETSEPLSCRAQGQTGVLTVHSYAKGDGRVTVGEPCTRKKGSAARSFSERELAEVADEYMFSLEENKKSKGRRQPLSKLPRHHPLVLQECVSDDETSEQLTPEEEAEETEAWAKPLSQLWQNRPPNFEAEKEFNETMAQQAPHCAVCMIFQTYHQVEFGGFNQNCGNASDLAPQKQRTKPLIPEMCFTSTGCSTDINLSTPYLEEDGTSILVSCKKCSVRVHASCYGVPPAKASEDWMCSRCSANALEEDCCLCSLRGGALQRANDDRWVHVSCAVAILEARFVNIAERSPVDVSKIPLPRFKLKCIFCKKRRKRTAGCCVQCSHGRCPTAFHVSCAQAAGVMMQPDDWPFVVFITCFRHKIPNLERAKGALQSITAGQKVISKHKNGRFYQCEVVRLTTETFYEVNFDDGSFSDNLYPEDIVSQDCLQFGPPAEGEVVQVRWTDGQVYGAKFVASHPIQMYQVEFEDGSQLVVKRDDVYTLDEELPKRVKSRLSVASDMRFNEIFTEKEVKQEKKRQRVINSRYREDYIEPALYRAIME
# GLS inhibitor – glutaminase GLS (human) inhibition. O94925. GLS enzymatic activity, qHTS titration. Potency, µM (highest dose often 45.5 µM), without a hit: at the highest dose activity change, negative = inhibition, actives largely listed as inhibitors. hit rate 0.21% among 410,000. AID 624170; note: % is set by controls: 0 for no effect and ±100 for the full control effect
#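 hKGA in 45 mM KH2PO4 pH 8.2, 0.02% Tween-20 with pin-transferred compounds; 1 mM L-glutamine (stock) plus glutamate oxidase/HRP/Amplex Red coupling added. Fluorescence read initially and after 30 min at RT.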
# BAZ2B block – blocks human BAZ2B | Q9UIF8 | AlphaScreen BAZ2B-H3K14Ac peptide displacement | Potency, µM (doses to about 114 µM), for inactives: at the highest dose activity change, negative = inhibition, usual class: inhibitors | hit rate 4.4% among 360,000; note: % is set by controls: 0 for no effect and ±100 for the full control effect; nearly all actives have a fitted effect of over 60% in size
#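 Compounds, titrated to a top concentration of 110 uM, were incubated 30 min at room temperature with preformed BAZ2B/acetyl-K14 H3 peptide complex (50 nM each). Proximity signal was measured by AlphaScreen after 20 min with beads.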
# HP1b chromo inh – inhibitors of HP1-beta chromodomain binding to methylated histone tails | AlphaScreen HP1-beta / biotin-H3K9me3 peptide binding | Potency, µM (top dose mostly 114 µM), for inactives: at the top dose activity change, negative = inhibition, actives largely listed as inhibitors | hit rate 0.56% among 390,000 | AID 540317; note: nearly all actives have a fitted effect of over 70% in size
#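 AlphaScreen: HP1-beta (50 nM) preformed 30 min with biotin-H3(1-18)K9me3 peptide (50 nM) in PBS pH 7.4, 0.01% Tween-20. Compound added for 30 min at RT, then streptavidin donor/nickel chelate acceptor beads (10 ug/mL) for 30 min.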
# G9a inh – inhibitors of human histone lysine methyltransferase G9a; hit rate 8.8% among 350,000; Q96KQ7; G9a H3K9 monomethylation, AlphaScreen, 2 h; AID 504332; Potency, µM (titrated, usually from 102 µM), for the others: at the top dose activity, negative = inhibition, most hits filed as inhibitors; note: % is set by controls: 0 for no effect and ±100 for the full control effect; nearly all actives have a fitted effect of over 75% in size
#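 Step 1: enzyme (final 20 nM) with compound, 15 min RT. Step 2: substrate peptide 500 nM and SAM 20 uM, 2 h RT. Step 3: anti-H3K9me1 antibody and AlphaScreen beads, 10 min, then plate read.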
# Active calls of the source: *; ? = inconclusive; . = no result given; ! = a repeat was not active; [ ] = dose if it differs, or a comment. Calls come from the whole dose curve; as a rule, active = well fitted curve in the direction sought with a large enough effect; inconclusive = small, poorly fitted or top-dose-only effect, or another doubt; inactive = no such curve, though single readings can be large; an effect the other way counts as inactive or inconclusive. Potency is the fitted concentration of half-maximal effect.
SMILES,JMJD2A Tudor inh,GLS inhibitor,BAZ2B block,HP1b chromo inh,G9a inh
COC[C@H]1OC(=O)c2coc3c2[C@@]1(C)C1=C(C3=O)[C@@H]2CCC(=O)[C@@]2(C)C[C@H]1OC(C)=O,-5%,31%,.,25%,5µM*
N#Cc1ccc(NC(=O)CN2CCCCCC2)cc1Cl,-4%,-4%,0%,28%,-18%
CCOc1cc2c(cc1OCC)-n1cccc1C(c1ccccc1O)NC2 (centres undefined),50µM*,12%,50µM*,?,50µM*
Cc1ccc(OCCn2cccc2/C=C2/C(=O)NC(=O)N(Cc3ccco3)C2=O)cc1,-30%,-12%,-35%,4%,50µM*
C#CCNc1ccncc1S(=O)(=O)NC(=O)NC(C)C,50µM*,5%,-9%,24%,?
COc1ccc(OCc2n[nH]c(=S)n2Cc2ccco2)cc1,?,?,?,?,2.8µM*
O=C(N/N=C/c1c(O)n(Cc2ccccc2)c(=O)[nH]c1=O)c1ccncc1,?,4%,50µM*,18%,-37%
COc1ccc(N2CCN(c3ncnc4c3nc3n4CCCCC3)CC2)cc1,?,8%,?,-13%,11µM*
CCOC(=O)/C=C(C)/C=C/CC(C)CCCC(C)C (centres undefined),.,1%,.,.,2%[12.7 µM]
CCc1cc(=O)oc2cc(OC(=O)c3ccco3)ccc12,-4%,-3%,-3%,51%,.
C[C@]12CC[C@@H]3c4ccc(O)c(O)c4CC[C@H]3[C@@H]1CC[C@@H]2O,8.9µM*,?,56µM*,16µM*,?
O=C1NC(=O)N(c2ccccc2)C(=O)/C1=C/c1ccc2c(c1)Cc1ccccc1-2,.,.,.,.,6.3µM*
O=C(CCc1nc(-c2ccccc2F)no1)N1CCC2(CC1)OCCO2,11%,-6%,0%,19%,-7%
O=C(N/N=C/c1c(O)n(C2CC2)c(=S)[nH]c1=O)c1ccccc1O,40µM*,?,45µM*,17%,25%[59 µM]
Cc1ccc(-n2c(=S)[nH]c3ccc(C)cc3c2=O)cc1,.,1%,.,.,.
CC(C)c1ccc(N=Cc2c(O)n(C3CC3)c(=S)[nH]c2=O)cc1,-4%,1%,-18%,40%,?
CCCCn1c(C)c(C(=O)O)c2cc(OC)ccc21,-16%,1%,-9%,13%,-7%[59 µM]
C=CCn1c(O)c(C(CC)=NCCN2CCOCC2)c(=O)[nH]c1=O,-32%,-9%,?,79%,40µM*
C/C(=N\N1CCN(C)CC1)c1c(O)[nH]c(=O)[nH]c1=O,-4%,-7%,2%,16%,-8%[59 µM]
Cc1ccc(C2CC(=O)C(C=NCCN3CCN(C(=O)Cc4ccccc4)CC3)=C(O)C2)cc1 (centres undefined),2%[57.1 µM],1%,6%,17%,?
Cc1cc(C)c(S(=O)(=O)NCC2CCC(C(=O)N3CCC4(CC3)OCCO4)CC2)c(C)c1 (centres undefined),-7%,-4%,8%,3%,-4%[12.7 µM]
C[N+]1(C)C2CCC1CC(OC(=O)c1c[nH]c3ccccc13)C2 (centres undefined),50µM*,-1%,-31%,27%,11µM*
CCOc1cc2c(cc1OCC)-n1cccc1C(c1ccc(OC)c(OC)c1)NC2 (centres undefined),?,3%,?,2%,-47%
C[N+]1(C)[C@@H]2CC[C@H]1CC(OC(=O)[C@@H](CO)c1ccccc1)C2 (some centres undefined),?,-27%,-16%,-9%,7.9µM*!
Oc1c(Br)c(Br)c(Br)c(Br)c1Br,?,17%,56µM*,-23%,5%[0.501 µM]
SMILES,JMJD2A Tudor inh,GLS inhibitor,BAZ2B block,HP1b chromo inh,G9a inh
O=C(COc1ccc2ccccc2c1)N1CCN(Cc2c[nH]c3ccccc23)CC1,8.9µM*,-1%,50µM*,?,?
NC(=O)CSP(=O)(c1ccccc1)c1ccccc1,-31%,-5%,-22%,18%,13µM*
CCOC(=O)C1CCN(/C=C2/C(=O)NC(=O)N(Cc3ccco3)C2=O)CC1,?,7.1µM*,?,-13%,?
CCOC(=O)N1CCN(C(C)C(=O)c2c[nH]c3ccccc23)CC1 (centres undefined),-5%,14%,-4%,27%,2%
CCCNC(=O)N1[C@H]2CC[C@@H]1C(C(=O)OC)=C(c1cccc(C#N)c1)C2,-10%,-4%,-5%,88%,17%[2.33 µM]
CCOC(=O)CC(NC(=O)C(Cc1ccc(N(CCCl)CCCl)cc1)NC(C)=O)C(=O)OCC (centres undefined),13µM*,0%,20µM*,?,.
COc1cc(OC)c(OC)cc1CNCCc1ccc2c(c1)OCO2,32µM*,3%,?,-25%,28µM*
O=C(NC1CN2CCC1CC2)c1cc(Cl)c([N+](=O)[O-])c2nc[nH]c12 (centres undefined),-16%,2%,6%,11%,4%[59 µM]
C[C@@H]1O[C@H](O[C@@H]2C=C3CC[C@H]4[C@@H](CC[C@]5(C)[C@@H](c6ccc(=O)oc6)CC[C@]45O)[C@@]3(C)CC2)[C@@H](O)[C@H](O)[C@@H]1O,.,-13%[20 µM],.,.,35%[21.5 µM]
CCCOC(=O)c1ccc(OC(=O)c2ccco2)cc1,74%,6%,22%,76%,2%[59 µM]
CCOP(=O)(CN(CC)CCNP(=O)(OCC)OCC)OCC,?,-2%,12%[57.1 µM],17%,50µM*
O=c1cc(-c2ccc(O)c(O)c2)oc2c(C3O[C@H](CO)[C@@H](O)[C@H](O)[C@H]3O)c(O)cc(O)c12 (some centres undefined),?,-8%,?,4%,79µM*
CN1C(=O)N(C)C(=O)C2(Cc3c(ccc4ccccc34)N(C)C2)C1=O,-18%,6%,-2%,?,?
COc1cc(OC)cc(-n2nc(C(=O)N3CCC4(CC3)OCCO4)c3ccccc3c2=O)c1,6%,16%,2%,10%,-1%[12.7 µM]
Cc1ccc(C(C)C)c(OCC(=O)N2CCN(CCc3ccncc3)CC2)c1,-23%,2%,-26%,15%,-7%[59 µM]
O=c1[nH]c(O)c(/C=C2/C=CC(c3cc(Cl)ccc3Cl)=N2)c(=O)[nH]1,?,0%,?,28%,50µM*
C=CCN1C(=O)/C(=C\c2ccc(N3CCOCC3)o2)C(=O)NC1=S,-9%,-10%,1%,1%,8.9µM*
CCC(C(N)=O)N1CCCC1=O (centres undefined),.,-14%,.,.,27%[59 µM]
